Hit rate of the full screen: of about 390,000 compounds, about 760 (0.19%) were called active. Another 3% or so got no clear call; they are omitted. The sample holds actives, similar compounds and a random draw of the others, so the mix is not that of the screen. A number with no mark means an inactive call. Calls come from the whole dose curve; as a rule, active = well fitted inhibition curve with a large enough effect; inconclusive = small, poorly fitted or top-dose-only effect; inactive = flat fitted curve, though single readings scatter.
Potency is the fitted concentration of half-maximal effect.

The nature of the assay: qHTS for Inhibitors of Vif-A3F Interactions: qHTS. For activity, negative = active: % of control where 0% means no effect. Note: nearly all actives have a fitted effect of over 65% in size. Conditions: HeLa A3F-eYFP + Vif (tagged APOBEC3F with the HIV-1 protein that degrades it), YFP fluorescence increase; series mostly up to 46.1 µM; activity, negative = active: at the top concentration. The text has this:
The recent discovery and characterization of host restriction factors, which provide a potent defense to invading retroviruses, has provided new targets for antiviral drug development. APOBEC3G (A3G) and APOBEC3F (A3F) are potent cytidine deaminases that block HIV-1 replication; HIV-1 expresses the Vif protein, which counteracts A3G and A3F by binding to them and inducing their proteasomal degradation. The Vif-A3G and Vif-A3F interactions provide two potential targets for development of small molecules which can interfere with the ability of Vif to degrade A3G or A3F. […] To identify inhibitors that can interfere with Vif mediated degradation of A3G and A3F, we have developed Hela cell lines that stably express A3G or A3F tagged with eYFP at the C-terminal end (A3G-eYFP or A3F-eYFP, respectively) and Vif. In the absence of an inhibitor, Vif induces degradation of A3G-eYFP and A3F-eYFP, and the cells are not fluorescent. In the presence of an inhibitor, it is expected that Vif will be unable to degrade A3G-eYFP and/or A3F-eYFP, resulting in an increase in yellow fluorescence. In this assays Vif A3F was screened against the Molecular Library Small Molecule Repository (MLSMR). NIH Chemical Genomics Center [NCGC] NIH Molecular Libraries Probe Centers Network [MLPCN] MLPCN Grant: MH093245 Assay Submitter (PI): Vinay Pathak, National Cancer Institute
5 uL of 700 cells/well of A3F-YFP cells are dispensed into black, clear bottom plates. The plates are incubated overnight at 37 deg C. 23 nL of compounds are added by pintool. The plates are incubated overnight at 37 deg C and then read on the TTP Acumen (Ex 488/ Em 500-530).
On the technique in general: Quantitative high-throughput screening tests each substance at several concentrations.
`O=C(N/C(=C/c1ccc(Cl)cc1)C(=O)N1CCCCC1)c1ccco1`: the “activity, negative = active” value was 2.2%.
`Cc1cc(=O)n(CC(=O)Nc2cccc([N+](=O)[O-])c2)c(-n2nc(C)cc2C)n1`: the “activity, negative = active” value was 3.02%.
The same measure, in the same setting: the value for `O=C(COc1ccccc1)NCc1ccc2c(c1)CCN2C(=O)c1ccc(F)cc1` was -0.141%.
As to `C[n+]1ccc(/C=C/c2c[nH]c3ccccc23)cc1`, the Potency is 10 µM (active).
On to `COc1cc2c(cc1OC)C(COc1ccc(F)cc1)N(C(=O)c1ccccc1F)CC2` (stereo not given), for which the “activity, negative = active” value was 7.39%.
Regarding `O=C1C(Cl)=C(Oc2ccccc2)C(=O)c2ccccc21`, the Potency was 10 µM (active).
As to `Cc1cccc2cc3c(N)c(C(=O)N4CCCc5ccccc54)sc3nc12`, the Potency is 11.2 µM (active).
Take `COCCNc1nc(-c2ccccc2)nc2c1oc1ccccc12`: the “activity, negative = active” value is -39.4%.
Still for that read-out and setting: the value for `O=C(Cn1nc(C(F)(F)F)c2c1CCCC2)Nc1ccc(Cl)cc1` was -21.5%; that for `O=C(NC1CC(=O)N(c2ccc(F)cc2)C1)C1CCCCC1` (stereo not given) was 1.21%; that for `COC(=O)c1cc(C)sc1NC(=O)CC1Nc2ccccc2NC1=O` (stereo not given) was -8%.
With `Cc1cc(C)c2oc(-c3cccc(NC(=O)c4cccc(F)c4)c3C)nc2c1`, the “activity, negative = active” value is 1.45%.
For `CC(=O)N1CCCc2cc(S(=O)(=O)N3CCC(C(=O)NCc4ccc(F)cc4)CC3)ccc21`, the “activity, negative = active” value was -3.28%.
Regarding `COc1ccc(C)cc1N(CC(=O)N1CCC(C)CC1)S(=O)(=O)c1ccc(C)cc1`, the “activity, negative = active” value is -3.25%.
For the compound `CCOC(=O)c1cc2n(c1N)-c1ccccc1C2=O`, the Potency was 7.08 µM (active).
On to `CCOc1ccc(S(=O)(=O)c2cn(Cc3ccc(OC)cc3)c3ccc(F)cc3c2=O)cc1`, for which the “activity, negative = active” value was 2.26%.
In the case of `COc1ccc(NC(=O)CSc2nnc(-c3nnn(-c4ccc(F)cc4)c3C)o2)cc1`, the “activity, negative = active” value was -6.99%.
The same measure, in the same setting: the result for `O=C(NCc1ccco1)C1CCCN(S(=O)(=O)c2cccc3nonc23)C1` (stereo not given) reads 1.03%.
Same read-out and setting: the result for `CCCCNC(=O)C1CCCN(c2nnc(C)c3c(C)n(-c4ccc(Cl)cc4)nc23)C1` (stereo not given) reads 0.0194%; that for `COc1cc(OC)c(OC)cc1/C=C/c1nc2ccccc2c(=O)n1-c1ccc(Br)c(C)c1`, 0.934%; that for `CC1=C(c2ccc(Cl)cc2)S(=O)(=O)N=C1N1CCN(c2cc(C)ccc2C)CC1`, -2.17%.
Regarding `CCOC(=O)c1c(C)oc2nc(C)nc(N3CCN(c4ccc(OC)cc4)CC3)c12`, the “activity, negative = active” value was 0.623%.
The same measure, in the same setting: the value for `Cc1ccc(C)c(Oc2c(C(F)(F)F)oc3c(CN4CCN(C)CC4)c(O)ccc3c2=O)c1` was -3.95%; that for `Cn1ccc2cc(S(=O)(=O)N3CCCC(C(=O)NCc4ccccc4F)C3)ccc21` (stereo not given) was 4.17%.
Same read-out and setting: the result for `CCOC(=O)c1cc(-c2ccccc2)n(CCC(=O)Nc2ccccc2CC)c1C` reads 1.54%; that for `O=C(/C=C/c1ccccc1)Nc1cc(-c2nc3cc(Cl)ccc3o2)ccc1Cl`, -2.35%; that for `COc1ccc(C2c3c(oc4ccccc4c3=O)C(=O)N2Cc2ccc3c(c2)OCO3)cc1` (stereo not given), -2.63%.
`CCCN(CCC)CCCNC(=O)Cn1ncc2c3ccccc3n(Cc3ccccc3)c2c1=O`: the “activity, negative = active” value was -14.4%.
As to `CCOC(=O)c1cnc2c(C)cc(Cl)cc2c1NCCc1ccc(OC)c(OC)c1`, the “activity, negative = active” value was -0.291%.
For `CCOc1ccccc1NC(=O)Cn1nnc(C(=O)Nc2ccc(C)c(C)c2)c1N`, the “activity, negative = active” value was -8.19%.
As to `CCCCn1c(N)c(N(CCC(C)C)C(=O)c2ccc([N+](=O)[O-])o2)c(=O)[nH]c1=O`, the Potency was 10 µM (active).
As for `COc1ccc(-c2nc3cnccn3c2NC2CCCCC2)cc1-c1cccc(Cl)c1`, the Potency was 22.4 µM (active).
As to `O=C(CSc1oc(-c2ccco2)nc1S(=O)(=O)c1ccccc1)c1ccc(Cl)cc1`, the “activity, negative = active” value is 1.03%.
As to `S=c1[nH]c2ccccc2c2ccccc12`, the “activity, negative = active” value was 0.31%.
On the same count and under the same terms, the value for `CCCn1c(=N)c(C(=O)NCc2ccccc2)cc2c(=O)n3cccc(C)c3nc21` was -5.4%.
As to `CC(OC(=O)CN1C(=O)C2CCCCC2C1=O)C(=O)Nc1ncc(Cl)cc1Cl` (stereo not given), the “activity, negative = active” value is -3.06%.
Same read-out and setting: the value for `C[C@@H](Nc1nc(-c2ccccc2)nc2c1oc1ccccc12)C(=O)O` was -10.7%; that for `COc1ccc(C(=O)Nc2ccc(-n3nncc3-c3ccccc3)cc2)cc1OC` was -3.35%.
`Cc1ccc(N=Cc2c(O)n(-c3nccs3)c(=O)c3ccccc23)c(C)c1`: the Potency was 25.1 µM (active).
On to `Cc1cc(C)c(/C=C2\C(=O)Nc3ccccc32)[nH]1`, for which the Potency was 12.6 µM (active).
For `CCc1nc(Nc2ccc3nccnc3c2)c2oc3ccccc3c2n1`, the Potency was 22.4 µM (active).
Take `Cc1ccc(-c2noc(-c3nnn(-c4cccc(C(F)(F)F)c4)c3N)n2)cc1`: the “activity, negative = active” value was 4.22%.
Still for that read-out and setting: the value for `CCOC(=O)c1nnn(CC(=O)Nc2cccc(F)c2)c1C(=O)OCC` was 3.56%.
With `O=C(NCCc1csc(-c2ccc(C(F)(F)F)cc2)n1)C(=O)Nc1ccc(F)c(Cl)c1`, the “activity, negative = active” value is 0.643%.
Consider `COc1ccc(Nc2ncc(C(=O)Nc3cc(C)ccc3OC)c3ccccc23)cc1`, for which the “activity, negative = active” value was -10.3%.
Regarding `CCOC(=O)c1cccc(NC(=O)c2cc(CN3CCCC3)on2)c1`, the “activity, negative = active” value was 1.99%.
On the same count and under the same terms, the result for `Cc1ccc(Cn2c(CCCNC(=O)C3CCCCC3)nc3ccccc32)cc1` reads 0.0414%; that for `COc1ccc(-n2c(=O)c3sc4ccccc4c3n(CC(=O)Nc3cccc(C)c3)c2=O)cc1`, -15.1%.
Consider `O=C(CC1NCCc2ccccc21)Nc1cccc(Cl)c1` (stereo not given), for which the “activity, negative = active” value is -28.8%.
Take `Fc1ccc(CN2CCc3nc(Nc4ccccc4)ncc3C2)cc1F`: the “activity, negative = active” value is 5.34%.
